Test results: PubChem BioAssay (EPA / NIEHS)
Activity calls are given as the source filed them. Rule for the calls: active = hit-call score of the fitted dose curve at least 0.9, where 1 is the maximum; inactive = score below 0.9.

read-out: Plasminogen activator inhibitor-1 (PAI1), SERPINE1 (gene 5054); assay: BSK_hDFCGF_PAI1: BioMAP Diversity Plus: hDFCGF Assay for Plasminogen activator inhibitor-1 (PAI1) Biomarker Activity (AID 2283066); settings: primary human foreskin fibroblasts; actives raise or lower the signal
Summary of the method: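 PAI-1 levels in human dermal foreskin fibroblasts were quantified by ELISA 24 h after dosing, with gain or loss analysed against DMSO. Overt cytotoxicity was checked by sulforhodamine B total-protein staining in parallel cultures.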

| Compound | outcome | AC50 |
| --- | --- | --- |
| O=C(O)CC(O)(CC(=O)O)C(=O)O | inactive | – |
| COc1ccc(OC(F)(F)F)cc1CN[C@H]1CCCN[C@H]1c1ccccc1 | inactive | – |
| CS(=O)(=O)c1ccc([C@@H](C[C@H]2CCC(=O)C2)C(=O)Nc2cnccn2)cc1Cl | inactive | – |
| O=C1c2c(O)cccc2Cc2cccc(O)c21 | inactive | – |
| Cc1c(C)c2c(c(C)c1O)CCC(C)(COc1ccc(CC3SC(=O)NC3=O)cc1)O2 (stereo unspecified) | – | 8.87 µM (active) |
| CCCCC(CC)COC(=O)CCCCCCCC(=O)OCC(CC)CCCC (stereo unspecified) | inactive | – |
| C#CC(O)C(CC)CCCC (stereo unspecified) | inactive | – |
| COC(=O)CCC(=O)OC | inactive | – |
| CC(=O)O | inactive | – |
| CC(=O)CC(c1ccccc1)c1c(O)c2ccccc2oc1=O (stereo unspecified) | inactive | – |
| CC(=O)O[C@]1(C(C)=O)CC[C@H]2[C@@H]3C=C(Cl)C4=CC(=O)[C@@H]5C[C@@H]5[C@]4(C)[C@H]3CC[C@@]21C | – | 1.74 µM (active) |
| c1ccc2occc2c1 | inactive | – |
| NC1CCCCC1 | inactive | – |
| NC(=Nc1ccccc1)Nc1ccccc1 | inactive | – |
| CCCCC(CC)COP(=O)(OCC(CC)CCCC)OCC(CC)CCCC (stereo unspecified) | inactive | – |
| O=C(N[C@@H](c1ccccc1)[C@@H]1CCCCN1)c1cccc(C(F)(F)F)c1Cl | – | 9.69 µM (active) |
| Oc1ccccc1O | inactive | – |
| CC(=O)[C@@]1(O)CC[C@H]2[C@@H]3CCC4=CC(=O)CC[C@]4(C)[C@H]3CC[C@@]21C | inactive | – |
| CCCCOC(=O)CCCCC(=O)OCCCC | inactive | – |
| CCc1nc(N)nc(N)c1-c1ccc(Cl)cc1 | inactive | – |
| CO[C@@H]1COCC[C@@H]1N[C@@H]1CC[C@@](C(=O)N2CCc3ncc(C(F)(F)F)cc3C2)(C(C)C)C1 | inactive | – |
